# In PubChem BioAssay:
# Measured potencies and affinities stand elsewhere. Results filed as inconclusive are left out. Unmarked numbers belong to inactive results. Calls of active or inactive are those of the source.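 How the source made its calls, unless noted: active means a dose-response fit showing signal loss, with half-maximal concentration no higher than twice the top tested dose; inconclusive means flat fit between 30% and 70% signal loss, or poor fit; inactive means the rest.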
# Legend:
# [1] = inducers of Cryptococcus neoformans cell lysis, dose response, AK release luminescence, cherry-picks (AID 687000;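 active means fitted dose curve reaches 40% lysis signal rise at or below the highest valid concentration tested for that sample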;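 further: luminescent detection of adenylate kinase leaking from lysed yeast; 0% = median neutral control signal and 100% = double that signal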)
# [2] = HepG2 cell cytotoxicity, dose response, cytotoxicity control, cherry-picks, set 2 (AID 687002)
# [3] = HeLa cell cytotoxicity, dose response, cytotoxicity control, ATP luminescence, cherry-pick samples (AID 687004;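 active means a fitted half-maximal concentration no higher than twice the top valid tested dose, with signal falling as cells die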;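 further: 0% = neutral control median and -100% = staurosporine 10 µM control median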)
# [4] = Cryptococcus neoformans growth inhibition, dose response, Alamar Blue, cherry-picks (AID 686998;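 active means falling signal with fitted half-maximal potency no higher than twice the top valid tested dose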)
# [5] = cytotoxicity in PAX8-dependent RMG-1 cells, dose response, cell-based, cherry-pick (AID 687029;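 active means signal drop whose fitted half-maximal concentration is at most twice the top valid dose, in every test run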;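 further: cells exposed to compound for 96 hours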)
# [6] = cytotoxicity in IOSE-T80 ovarian epithelial cells, dose response, selectivity assay for PAX8 inhibitor project, cell-based, cherry-pick (AID 687032;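 active means fitted half-maximal concentration for viability loss no higher than twice the top valid dose, in every repeat run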;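 further: cells exposed to compound for 96 h before reading; 0% = neutral control wells and -100% = 2 µM mitoxantrone kill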)
# [7] = inhibitors of CMV-promoter luciferase reporter, dose response, counter-screen for Pax8 inhibitor project, cell-based, HEK293, luminescence, dry powder (AID 743020;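 active means signal-lowering compounds whose fitted half-maximal concentration is at or below twice the top tested dose in every run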;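 further: HEK293 cells stably expressing the CMV luciferase reporter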)
# [8] = non-specific cell cytotoxicity, dose response, cytotoxicity control for PAX8 inhibitor project, plate reader, dry powder samples (AID 743021; call rule not given here)
# [9] = IGROV1 ovarian cancer cell cytotoxicity, dose response, PAX8 inhibitor project, plate reader, dry powder samples (AID 743043; call rule not given here;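 further: more negative means fewer viable cells or more cytotoxicity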)
# [10] = NIH:OVCAR-3 ovarian cancer cell cytotoxicity, dose response, PAX8 inhibitor project, plate reader, dry powder samples (AID 743044; call rule not given here); conditions: max activity: at 35 µM, stronger effect = lower value unless noted
# [11] = IOSE-T80 ovarian epithelial cell cytotoxicity, dose response, cytotoxicity control for PAX8 inhibitor project, plate reader, dry powder samples (AID 743045; call rule not given here;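 further: 0% = neutral control median and -100% = positive control median; more negative values mean more cell killing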)
# [12] = cytotoxicity in OVCAR8 ovarian cancer cells, dose response, PAX8 project, cell-based, plate reader, dry powder samples (AID 743197; call rule not given here)
smiles,measurement,setting,value
CC(C)Oc1cccc(C(=O)NC(=S)Nc2ccccc2N2CCOCC2)c1,outcome,[1],inactive
same,outcome,[2],inactive
same,outcome,[3],inactive
CCC(=O)N(C)C[C@@H]1Oc2cc(C#CC(C)(C)O)ccc2S(=O)(=O)N([C@H](C)CO)C[C@H]1C,outcome,[4],inactive
same,outcome,[2],inactive
same,outcome,[3],inactive
COc1cccc(S(=O)(=O)N(C)C[C@@H]2OCc3ccccc3-c3ccccc3C(=O)N([C@@H](C)CO)C[C@@H]2C)c1,outcome,[4],inactive
same,outcome,[2],inactive
same,outcome,[3],inactive
same,outcome,[5],inactive
same,outcome,[6],inactive
same,outcome,[7],inactive
same,outcome,[8],inactive
same,outcome,[9],inactive
same,max activity,[10],"-40.1% [at 8 µM, stronger effect = lower value]"
same,outcome,[11],inactive
same,outcome,[12],inactive
CC(C)CC#Cc1cnc2c(c1)C(=O)N([C@H](C)CO)C[C@H](C)[C@@H](CN(C)Cc1cccc(F)c1)O2,outcome,[4],inactive
same,outcome,[2],inactive
same,outcome,[3],inactive
CC(=O)N[C@H]1CC[C@@H](CCNC(=O)C2CCC2)O[C@H]1CO,outcome,[1],inactive
same,outcome,[2],inactive
same,outcome,[3],inactive
Cc1ccc(NC(=S)Nc2ccc(Cl)c(Cl)c2)c(OC(F)F)c1,outcome,[1],inactive
same,outcome,[2],inactive
O=C(NC(=S)Nc1cccc(F)c1)c1cccc([N+](=O)[O-])c1,outcome,[4],inactive
same,outcome,[2],inactive
same,outcome,[3],inactive
COc1ccc(NC(=S)NCc2ccccc2Cl)c(OC)c1,outcome,[1],inactive
same,outcome,[2],inactive
same,outcome,[3],inactive
Cc1noc(C)c1NC(=O)Nc1ccc2c(c1)C(=O)N([C@@H](C)CO)C[C@H](C)[C@H](CN(C)S(=O)(=O)c1ccc(Cl)cc1)O2,outcome,[4],inactive
same,outcome,[2],inactive
same,outcome,[3],inactive
CNC[C@@H]1OCCCC[C@@H](C)Oc2ccc(NS(=O)(=O)c3ccc(Cl)cc3)cc2C(=O)N([C@H](C)CO)C[C@H]1C,outcome,[4],inactive
same,outcome,[2],inactive
same,outcome,[3],inactive
CC(C)NC(=O)Nc1ccc2c(c1)CC(=O)N([C@H](C)CO)C[C@H](C)[C@@H](CN(C)C(=O)Nc1ccc3c(c1)OCO3)O2,outcome,[1],inactive
same,outcome,[2],inactive
COCC(=O)NC[C@H]1N[C@H](CO)[C@H]1c1ccc(C2=CCCC2)cc1,outcome,[4],inactive
same,outcome,[2],inactive
same,outcome,[3],inactive
CN1CCN(CCCNC(=O)c2ccc(/C=C3\Oc4ccccc4N(Cc4ccccc4F)C3=O)cc2)CC1,outcome,[1],inactive
same,outcome,[2],inactive
CC(C)CC#Cc1ccc2c(c1)O[C@H](CN(C)C(=O)C1CCC1)[C@@H](C)CN([C@@H](C)CO)S2(=O)=O,outcome,[1],inactive
same,outcome,[2],inactive
Cc1ccc(N2CCN(C(CCc3ccccc3)C(=O)Nc3c(C)cccc3C)CC2)cc1 (stereo not drawn),outcome,[1],inactive
same,outcome,[2],inactive
Cc1noc(C)c1S(=O)(=O)Nc1ccc2c(c1)CC(=O)N([C@H](C)CO)C[C@H](C)[C@H](CN(C)S(=O)(=O)c1cccs1)O2,outcome,[4],inactive
same,outcome,[2],inactive
same,outcome,[3],inactive
C[C@@H]1CN([C@@H](C)CO)C(=O)Cc2cc(NS(=O)(=O)c3ccccc3)ccc2O[C@@H]1CN(C)Cc1ccc(Cl)c(Cl)c1,outcome,[1],inactive
same,outcome,[2],inactive
C(=Nn1cnnc1)c1ccc2c(c1)CCC2,outcome,[1],inactive
same,outcome,[2],inactive
O=C(COc1ccc2c(c1)CCC2)NCc1ccc(Cl)cc1,outcome,[1],inactive
same,outcome,[2],inactive
same,outcome,[3],inactive
N#C[C@H]1[C@@H](c2ccc(C#CCC3CCCC3)cc2)[C@@H](CO)N1C(=O)c1ccccn1,outcome,[1],inactive
same,outcome,[2],inactive
O=C(C1CCOCC1)N1C[C@H]2[C@@H](c3ccccc31)[C@@H](CO)N2Cc1ccccc1Cl,outcome,[1],inactive
same,outcome,[2],inactive
CC(=O)c1ccc(OCC(=O)NCc2ccc(F)cc2)cc1,outcome,[1],inactive
same,outcome,[2],inactive
same,outcome,[3],inactive
C[C@@H]1CN([C@H](C)CO)S(=O)(=O)c2ccc(-c3ccccc3)cc2O[C@H]1CN(C)C(=O)C1CCCCC1,outcome,[1],inactive
same,outcome,[2],inactive
C[C@H](CO)N1C[C@H](C)[C@@H](CN(C)Cc2ccc(-c3ccccc3)cc2)Oc2ccc(NC(=O)Nc3ccc(C(F)(F)F)cc3)cc2C1=O,outcome,[4],inactive
same,outcome,[2],inactive
same,outcome,[3],inactive
C/C=C/c1ccc([C@@H]2[C@H]3CN(C(=O)Nc4ccc(OC)cc4)CCCCN3[C@H]2CO)cc1,outcome,[1],inactive
same,outcome,[2],inactive
C[C@@H]1CCCCO[C@H](CN(C)Cc2ccccc2)[C@H](C)CN([C@@H](C)CO)C(=O)c2cc(NS(=O)(=O)c3cccs3)ccc2O1,outcome,[1],inactive
same,outcome,[2],inactive
same,outcome,[3],inactive
CC(=O)c1sc(NC(=O)c2cc(-c3ccccc3)nn2-c2ccccc2)nc1C,outcome,[1],inactive
same,outcome,[2],inactive
COCCN1C(=S)N[C@@H](c2ccccc2)C(C(=O)OC)=C1C,outcome,[4],inactive
same,outcome,[2],inactive
same,outcome,[3],inactive
CC(=O)c1ccc(N2CCN(C(=O)Cc3cccs3)CC2)cc1,outcome,[1],inactive
same,outcome,[2],inactive
same,outcome,[3],inactive
CCC(=O)N1CCC1(C)C(=O)Nc1ccc(C)c(C)c1 (stereo not drawn),outcome,[1],inactive
same,outcome,[2],inactive
same,outcome,[3],inactive
CCCC(=O)Nc1ccc2c(c1)OC[C@H](C)N(Cc1ccccn1)C[C@H](C)[C@H](OC)CN(C)C2=O,outcome,[1],inactive
same,outcome,[2],inactive
same,outcome,[3],inactive
CCc1ccc(NC(=O)[C@H](C)NC(=O)C2CCN(C(=O)[C@@H](N)CC(C)C)CC2)cc1,outcome,[1],inactive
same,outcome,[2],inactive
same,outcome,[3],inactive
Cc1cccc(C)c1NC(=O)C1CCCN1C(=O)OC(C)(C)C (stereo not drawn),outcome,[1],inactive
same,outcome,[2],inactive
same,outcome,[3],inactive
O=C(c1ccco1)N1N=C(c2cccs2)CC1c1ccc(F)cc1 (stereo not drawn),outcome,[1],inactive
same,outcome,[2],inactive
same,outcome,[3],inactive
